Results as given in PubChem BioAssay.
The source made the active and inactive calls.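 How the source made its calls, unless noted: active means visually confirmed hit in the image check and inhibition above 20%; inconclusive means visually confirmed hit but inhibition not above 20%; inactive means no visual hit in the image check.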

How the values were obtained:
[1] = inhibitors of TNFa-induced NFkB p65 translocation, primary screen, imaging, HUVEC, MLSMR starter and 10KST1 sets (AID 438;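 active means inhibition above 20% together with a positive visual image hit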;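 further: compound added about 3h40 before a 20 min TNFalpha stimulation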;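 on inhibition: signal is the nuclear over cytoplasmic p65 intensity ratio per well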); settings: HUVEC TNFa-induced p65 nuclear translocation; cell count: measured here: nuclei count (cytotoxicity indicator), at 2.08 µM; inhibition: at 2 µM, stronger effect = higher value, 0% TNFa-plus-vehicle, 100% no-TNFa wells
[2] = inhibitors of mutant huntingtin aggregation, primary screen, imaging, exon1htt(103Q)mCFP cells, high-content imaging (AID 483;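 active means visual image review flags a hit and inhibition of aggregation exceeds 20%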;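 further: compound exposure lasted 3 days before fixation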;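 on nuclei count: percent of the per-plate median nuclei count of sample wells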); settings: exon1htt(103Q)mCFP cell line, aggregate imaging, at 2 µM; inhibition of aggregation: stronger effect = higher value; nuclei count: measured here: cell count, toxicity
[3] = inhibitors of E-selectin induction by TNFa, primary screen, imaging, HUVEC, immunofluorescence, MLSMR starter and 10KST1 sets (AID 487); settings: HUVEC TNFalpha-induced E-selectin immunofluorescence imaging, at 2 µM; inhibition: stronger effect = higher value; nuclei count: measured here: cell number, toxicity;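 on inhibition: signal is fraction of cell area covered by stained E-selectin grains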;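 on nuclei count: 100% = median nuclei count of all wells on the same plate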
[4] = target: Voltage-gated potassium channel subunit beta-2 (Rattus norvegicus) (UniProt P62483); assay: KvBeta enzyme negative modulators, primary screen, biochemical, NADPH fluorescence (AID 622;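 active means fluorescence slope higher than the sample average by over 3 SD, cut at about -0.22 in these data, passing the limit was not always enough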;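 further: slope of raw intensity against log time taken from 70 to 1610 s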); settings: recombinant KvBeta, 4-cyanobenzaldehyde reduction, at 10 µM, stronger effect = higher value
[5] = target: Voltage-gated potassium channel subunit beta-2 (Rattus norvegicus) (UniProt P62483); assay: KvBeta positive modulators, primary screen, biochemical, NADPH fluorescence (AID 623;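 active means NADPH fluorescence slope more negative than the mean of all samples by about 3 SD, 99.7% confidence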;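 further: fluorescence intensity change per second fitted from 20 to 320 s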); settings: Recombinant KvBeta, NADPH fluorescence decrease slope, 10 min; at 10 µM; stronger effect = lower value
[6] = target: Alpha-2C adrenergic receptor (Homo sapiens) (UniProt P18825); assay: modulators of alpha2C/GIRK thallium flux, primary screen, cell-based, HEK293 alpha2C/GIRK1/2 (AID 624;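 active means fluorescence slope after compound addition differing from the mean of all screened samples at 99.7% confidence, in either direction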;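 further: slope of fluorescence ratio to pre-addition baseline per second over 15 to 24 s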); settings: thallium flux BTC fluorescence, at 10 µM, actives lie on both sides
[7] = inhibitors of Sendai virus-induced IRF3 signaling, primary screen, TLR/RLR signaling modifier project, cell-based, Sendai virus stimulus, luciferase, 10K MLSCN set (AID 602276;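 active means inhibition at or above 50% at 10 µM; inactive means inhibition below 50%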;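 further: firefly luciferase from ISG56 promoter only with Renilla not read in this screen; 0% = Sendai virus plus DMSO and 100% = medium plus DMSO without virus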); settings: HEK293 RL24 IRF3 luciferase reporter, at 10 µM, stronger effect = higher value
[8] = inhibitors of poly I:C-induced TLR3 signaling, primary screen, cell-based, poly I:C stimulus, luciferase, 10K MLSCN set (AID 602277;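 active means inhibition of the reporter signal at or above 50%; inactive means inhibition below 50%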); settings: HEK293-TLR3 RL24 IRF3 luciferase reporter, at 10 µM, stronger effect = higher value

Chain of Alpha-2C adrenergic receptor (Homo sapiens) (P18825 whole entry, looked up): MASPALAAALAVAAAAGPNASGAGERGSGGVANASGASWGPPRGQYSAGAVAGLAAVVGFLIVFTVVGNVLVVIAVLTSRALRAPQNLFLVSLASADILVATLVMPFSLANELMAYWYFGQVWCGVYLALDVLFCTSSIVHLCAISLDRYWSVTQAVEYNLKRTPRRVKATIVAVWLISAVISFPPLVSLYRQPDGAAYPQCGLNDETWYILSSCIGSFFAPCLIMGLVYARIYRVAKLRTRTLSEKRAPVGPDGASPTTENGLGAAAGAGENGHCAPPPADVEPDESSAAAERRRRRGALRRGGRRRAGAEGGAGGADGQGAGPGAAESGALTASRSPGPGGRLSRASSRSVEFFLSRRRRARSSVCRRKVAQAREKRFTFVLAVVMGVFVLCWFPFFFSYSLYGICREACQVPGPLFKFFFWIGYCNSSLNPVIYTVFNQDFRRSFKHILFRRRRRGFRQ
Chain of Voltage-gated potassium channel subunit beta-2 (Rattus norvegicus) (P62483 whole entry, looked up): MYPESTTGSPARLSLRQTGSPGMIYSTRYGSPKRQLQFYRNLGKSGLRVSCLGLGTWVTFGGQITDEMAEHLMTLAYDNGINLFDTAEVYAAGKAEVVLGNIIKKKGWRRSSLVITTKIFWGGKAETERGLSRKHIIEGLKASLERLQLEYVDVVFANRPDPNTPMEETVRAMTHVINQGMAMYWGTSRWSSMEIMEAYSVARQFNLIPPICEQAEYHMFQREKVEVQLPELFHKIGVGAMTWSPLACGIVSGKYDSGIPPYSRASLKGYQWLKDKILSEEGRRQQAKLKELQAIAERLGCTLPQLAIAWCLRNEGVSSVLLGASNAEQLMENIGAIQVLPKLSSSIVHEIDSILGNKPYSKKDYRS

Row | SMILES | cell count [1] | inhibition [1] | inhibition of aggregation [2] | nuclei count [2] | inhibition [3] | nuclei count [3] | fluorescence slope [4] | NADPH fluorescence slope [5] | slope [6] | inhibition [7] | inhibition [8]
1 | C=CCSc1nnc(-c2cccnc2)o1 | 566 | 8.2% (inactive) | 13.3% (inactive) | 94.4% | 19.1% (inactive) | 78.2% | -0.539 (inactive) | -5.1e-05 (inactive) | 0.00706 (inactive) | 1.31% (inactive) | -8.9% (inactive)
2 | Cc1cc(NC(=O)CSc2nnc(COc3cccc(C)c3C)n2Cc2ccco2)no1 | 363 | -8.7% (inactive) | 7.4% (inactive) | 93% | -60.4% (inactive) | 101% | -0.6 (inactive) | -6.6e-06 (inactive) | 0.00725 (inactive) | 4.7% (inactive) | 11.9% (inactive)
3 | O=C(CSc1nnc(C2COc3ccccc3O2)o1)N1CCCc2ccccc21 (stereo not drawn) | 438 | -1.8% (inactive) | 0.8% (inactive) | 87.9% | -80.9% (inactive) | 136% | -0.298 (inactive) | -4e-06 (inactive) | 0.00363 (inactive) | 12.5% (inactive) | 34.9% (inactive)
4 | CCc1ccccc1NC(=O)C(CC)Sc1nc2cc3c(cc2c(=O)n1Cc1ccco1)OCO3 (stereo not drawn) | 486 | 9.8% (inactive) | -21.1% (inactive) | 115% | -3.3% (inactive) | 105% | -0.494 (inactive) | -1.8e-05 (inactive) | 0.00667 (inactive) | 16.3% (inactive) | 22.3% (inactive)
5 | COc1ccc(C(=O)CSc2nc(C)cc(=O)[nH]2)cc1 | 291 | 6.5% (inactive) | 13.9% (inactive) | 92.1% | 43.1% (inactive) | 98.7% | -0.506 (inactive) | 2.1e-06 (inactive) | 0.0048 (inactive) | 14.8% (inactive) | 9.5% (inactive)
6 | O=C(Nc1ccc2c(c1)OCO2)c1cccc(Cl)c1 | 407 | 1.4% (inactive) | -14.3% (inactive) | 107% | -22.5% (inactive) | 114% | -0.398 (inactive) | -4.1e-06 (inactive) | 0.0047 (inactive) | -28.3% (inactive) | -70.9% (inactive)
7 | COc1cccc(OCCSc2nnc3sc4ccccc4n23)c1 | 548 | -6.3% (inactive) | 0.2% (inactive) | 89% | -24.1% (inactive) | 127% | -0.463 (inactive) | -0.000108 (inactive) | 0.00727 (inactive) | -10.1% (inactive) | -31.6% (inactive)
8 | CCOCCn1c(CN2CCC(Cc3ccccc3)CC2)nc2c1c(=O)n(C)c(=O)n2C | 598 | 10.6% (inactive) | 25.3% (inactive) | 84.1% | 7.1% (inactive) | 108% | -0.473 (inactive) | -2.3e-05 (inactive) | 0.00435 (inactive) | 19.8% (inactive) | 22.9% (inactive)
9 | CCOc1ccc2nc(Nc3nc4c(c(=O)[nH]3)CCC4)nc(C)c2c1 | 612 | 0.8% (inactive) | -12.1% (inactive) | 112% | -9.2% (inactive) | 110% | -0.429 (inactive) | -5.3e-05 (inactive) | 0.00628 (inactive) | -19.8% (inactive) | -83.1% (inactive)
10 | COC(=O)C1C(=O)C2=C(CC1C)NC(=O)CC2c1ccccc1 (stereo not drawn) | 285 | -14.6% (inactive) | 14.6% (inactive) | 92.8% | 48.6% (inactive) | 80.1% | -0.388 (inactive) | -4.9e-05 (inactive) | 0.00369 (inactive) | 9.64% (inactive) | 22.4% (inactive)
11 | Cn1c(SCC(=O)Nc2ccc(F)cc2)nnc1-c1cccnc1 | 660 | -1.1% (inactive) | 5.2% (inactive) | 90.3% | -57.8% (inactive) | 110% | -0.578 (inactive) | -4.7e-05 (inactive) | 0.00652 (inactive) | -0.187% (inactive) | 21.7% (inactive)
12 | O=C(CSc1nnnn1C1CCCC1)N1CCN(C(=O)c2ccco2)CC1 | 367 | -10.3% (inactive) | 2% (inactive) | 105% | -54.2% (inactive) | 107% | -0.483 (inactive) | -2.2e-05 (inactive) | 0.00599 (inactive) | -2.14% (inactive) | 16.4% (inactive)
13 | Cc1cccc(OCc2nc(C#N)c(NCCN(C)C)o2)c1 | 628 | -2.9% (inactive) | -1.8% (inactive) | 102% | -27.6% (inactive) | 105% | -0.514 (inactive) | -3.5e-05 (inactive) | 0.00503 (inactive) | 9.05% (inactive) | 28.8% (inactive)
14 | COc1cccc(NC(=O)C2CCN(c3ncccn3)CC2)c1 | 746 | -18.4% (inactive) | -8.1% (inactive) | 94.4% | -62.3% (inactive) | 129% | -0.437 (inactive) | -1.9e-05 (inactive) | 0.00449 (inactive) | 0.711% (inactive) | -6.34% (inactive)
15 | Cn1cnc2c(N3CCCCC3)nccc21 | 720 | -31% (inactive) | 0.5% (inactive) | 97.8% | -88.5% (inactive) | 122% | -0.417 (inactive) | -0.000121 (inactive) | 0.00681 (inactive) | 7.97% (inactive) | 22.8% (inactive)
16 | O=C(NCc1ccco1)c1cccc(-c2nnc(-c3ccccc3)o2)c1 | 320 | -6% (inactive) | 5.1% (inactive) | 122% | -78.1% (inactive) | 124% | -0.422 (inactive) | -6.2e-05 (inactive) | 0.00529 (inactive) | 18.5% (inactive) | -23.1% (inactive)
17 | c1ccc(-c2nc3nonc3c3nc4ccccc4n23)cc1 | 333 | -12.4% (inactive) | 1.1% (inactive) | 95.8% | -40.9% (inactive) | 94.2% | -0.244 (inactive) | -2.9e-05 (inactive) | 0.00529 (inactive) | 9.01% (inactive) | -7.48% (inactive)
18 | Fc1ccc(-c2nnc(CN3CCN(c4ncc(C(F)(F)F)cc4Cl)CC3)o2)cc1 | 405 | -14.7% (inactive) | 8.2% (inactive) | 111% | -9.8% (inactive) | 124% | -0.435 (inactive) | -8.4e-06 (inactive) | 0.00518 (inactive) | 8.36% (inactive) | -7.66% (inactive)
19 | COCCn1c(C)c(C(=O)O)sc1=S | 279 | 3.8% (inactive) | 8.1% (inactive) | 86.9% | -4.7% (inactive) | 104% | -0.416 (inactive) | 5e-06 (inactive) | 0.00261 (inactive) | 9.55% (inactive) | -6.08% (inactive)
20 | CN(CC(=O)Nc1sccc1C#N)C1CCCCC1 | 723 | -7.3% (inactive) | -178% (inactive) | 7.1% | -27.2% (inactive) | 125% | -0.42 (inactive) | -1.4e-05 (inactive) | 0.00552 (inactive) | -14.2% (inactive) | 99.3% (active)
21 | O=C(Nc1ccc2c(c1)OCCO2)c1cnc2n(c1=O)CCS2 | 550 | -2.3% (inactive) | 9.3% (inactive) | 78.2% | -8.2% (inactive) | 98.4% | -0.57 (inactive) | -5.8e-06 (inactive) | 0.00627 (inactive) | -79.9% (inactive) | -177% (inactive)
22 | CC(C)CC(=O)N1CCN(S(=O)(=O)c2ccc(F)cc2)CC1 | 662 | 7.7% (inactive) | -7.6% (inactive) | 105% | 34.7% (inactive) | 86.5% | -0.401 (inactive) | 2e-05 (inactive) | 0.00623 (inactive) | -4.5% (inactive) | -11.7% (inactive)
23 | CNC(=O)CSc1nnc(-c2cccc(S(=O)(=O)N3CCOCC3)c2)n1-c1ccc(F)cc1 | 474 | 7.2% (inactive) | 13.2% (inactive) | 104% | -18.5% (inactive) | 106% | -0.376 (inactive) | -6.4e-05 (inactive) | 0.00569 (inactive) | 6.45% (inactive) | 26% (inactive)
24 | Cc1ccc(O)c(-c2cc(C(=O)Nc3ccc(S(=O)(=O)N4CC(C)OC(C)C4)cc3)[nH]n2)c1 (stereo not drawn) | 371 | 6.2% (inactive) | 0.4% (inactive) | 97.2% | 0.1% (inactive) | 92.7% | -0.478 (inactive) | -0.000199 (inactive) | 0.00494 (inactive) | 22.4% (inactive) | 43.5% (inactive)
25 | O=C(C1CCCN1S(=O)(=O)c1cccc2cccnc12)N1CCn2c1nc1ccccc12 (stereo not drawn) | 626 | -1.1% (inactive) | -15.8% (inactive) | 117% | -28.6% (inactive) | 124% | -0.63 (inactive) | -1.3e-05 (inactive) | 0.00657 (inactive) | 8.59% (inactive) | 21.7% (inactive)
26 | Oc1cccc(Nc2nc(NCC3CCCO3)c3ccccc3n2)c1 (stereo not drawn) | 555 | -70.4% (inactive) | -4.4% (inactive) | 95.5% | -47.9% (inactive) | 104% | -0.612 (inactive) | 2.9e-05 (inactive) | 0.00401 (inactive) | 14.4% (inactive) | -32.6% (inactive)
27 | CCCCn1c(CN2CCN(c3ccc(F)cc3)CC2)nc2c1c(=O)n(C)c(=O)n2C | 574 | 14.4% (inactive) | 1.3% (inactive) | 90.1% | -6.8% (inactive) | 82.5% | -0.53 (inactive) | -3.3e-05 (inactive) | 0.00657 (inactive) | 1.37% (inactive) | 3.77% (inactive)
28 | c1cncc(-c2nc3c4ccccc4nc(N4CCC(N5CCCCC5)CC4)n3n2)c1 | 512 | -10.4% (inactive) | -10.8% (inactive) | 97.3% | -5.9% (inactive) | 98.2% | -0.455 (inactive) | -0.000334 (inactive) | 0.00496 (inactive) | 24.2% (inactive) | 30% (inactive)
